From PubChem
A selection: hits, their analogues and other compounds. The true share with any hit is near 21%.
Pf growth 48h = P. falciparum growth inhibition at 48 hours (one generation). P. falciparum luciferase growth in erythrocytes, 48 h. Potency, µM (titrated, usually from 28.7 µM), inactives show at the highest dose activity change, negative = inhibition, usual class: inhibitors. 5.9% of 310,000 active. AID 504832; also: potency is read from the fitted curve at half-maximal effect; % is scaled to controls: 0 for no effect and ±100 for the full control effect
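A one-generation exposure of luciferase-tagged malaria parasites in RPMI 1640/Albumax erythrocyte culture, 37 C and 5% CO2. Inhibition is inferred from decreased luminescence after adding detection reagent.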
Shiga inhibitor = Shiga toxin inhibition; Vero cells, Shiga toxin protein synthesis inhibition reporter; inhibition, % at 38.7 µM; 9.2% of 290,000 active; in the data active = inhibition mostly above about 28%, no sharp cut-off; inactive = mostly below about 43%; also: 0% is about no effect
CHX counter = counter-screen hit for Shiga toxin inhibitors, cycloheximide; 12% of 300,000 active; max response, %; cell reporter, cycloheximide protein synthesis inhibition counterscreen; in the data active = max response mostly above about 13%, no sharp cut-off; inactive = mostly below about 14%; also: read at 38.3 µM for the half of the compounds with a filed dose; 0% is about no effect
Pf growth 96h = P. falciparum growth inhibition at 96 hour, primary screen for plastid delayed-death inhibitors. P. falciparum luciferase reporter growth, 96 h. Potency, µM (doses to about 28.7 µM), for inactives: top-dose activity change, negative = inhibition, actives largely listed as inhibitors. 6.9% of 320,000 active. AID 504834; also: potency is read from the fitted curve at half-maximal effect; % is scaled to controls: 0 for no effect and ±100 for the full control effect
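Plates of compound plus infected erythrocytes (2% hematocrit, 0.05% parasitemia final) incubate 96 hours, 37 C, 5% CO2. Detection reagent added; reduced luminescence from the parasites' luciferase reporter flags inhibition.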
* marks the source's active call; other numbers are inactive results; u = inconclusive; x = no result given; [ ] = another dose, or the depositor's remark. Unless noted, calls follow the shape of the dose curve; as a rule, active = well fitted inhibition curve with a large enough effect; inconclusive = small, poorly fitted or top-dose-only effect, or another doubt; inactive = no such curve, though single readings can be large or run the other way.

SMILES | Pf growth 48h | Shiga inhibitor | CHX counter | Pf growth 96h
C=C(C)C1CC=C(C)/C(=N/NC(=O)COc2cccc(C)c2)C1 (stereo unspecified) | u | 41* | 8 | u
CCNC(=O)N1CCN(CCCC(c2ccc(F)cc2)c2ccc(F)cc2)CC1 | 1.5µM* | x | x | 1.7µM*
Cc1ccccc1OCC(=O)Nc1ccc2oc(=O)ccc2c1 | 32% | 54 | 33* | 116%
C=CCn1c(=S)[nH]c2cc(C(=O)NCCc3ccc(S(N)(=O)=O)cc3)ccc2c1=O | u | x | x | 1%
COc1ccc(Cl)cc1S(=O)(=O)N1CCC(C(=O)NC2CC2)CC1 | u | -8 | -3 | 8.3µM*
O=C(Oc1c(Cl)cc(Cl)c2cccnc12)N1CCOCC1 | -14% | -5 | -4 | -4%
CCO[C@H]1OC(C(=O)N2CCN(Cc3ccc4c(c3)OCO4)CC2)=C[C@@H](C2CCCCC2)[C@@H]1CCCO | u | -9 | -1 | 4.1µM*
Cc1ccc(SCC(=O)OCC(=O)N(C)C2CCS(=O)(=O)C2)cc1C (stereo unspecified) | 11% | x | x | 9%
C=CCOC(=O)Nc1c(C(=O)OC)[nH]c2ccc(Cl)cc12 | u | -11 | -2 | -16%[5.75 µM]
N#CCSc1nc2ccccc2c(=O)n1CCCC(=O)NCc1ccco1 | -1% | -5 | 6 | -40%
O=C(Nc1ccc(N2CCN(C(=O)c3ccco3)CC2)cc1)c1cccnc1Cl | 15% | 6 | -3 | -39%
O=C1CN(C(=O)COC(=O)CNS(=O)(=O)/C=C/c2ccccc2)c2ccccc2N1 | 201% | 21 | 6 | 32%
Cc1cccc2c(C(=O)N3CCN(c4ccccc4)CC3)cc(-c3ccncc3)nc12 | 8.3µM* | 6 | -1 | u
COc1ccccc1CCN=C(N)NS(=O)(=O)c1ccccc1F | 18% | -5 | 6 | -18%
c1ccc(CN2CCc3nc4ccccc4cc3C2)cc1 | 97% | 59* | 26* | 156%
CCOC(=O)C1(CCOc2ccccc2)CCN(Cc2cccc(F)c2)CC1 | 0% | 5 | 1 | u
CC(=O)C(N=Nc1ccccc1)(Sc1nnc(-c2ccccc2)n1-c1ccccc1)C(C)=O | u | -14 | -3 | 12µM*
CN(C)c1ccc(NC(=O)Nc2ccc3c(c2)nnn3C)cc1 | 15% | x | 32* | -1%
CN1CCN(S(=O)(=O)c2cccc(C#N)c2)C(c2ccccc2)C1 (stereo unspecified) | -13% | x | x | 25%
Cc1cc(C(=O)COC(=O)c2ccccc2Br)c(C)n1CC1CCCO1 (stereo unspecified) | 62% | 2 | 16 | 183%
CC(=O)/C(=N\Nc1ccccc1)Sc1nnc(-c2ccccc2)n1-c1ccccc1 | -27% | 3 | -4 | u
CC(=O)c1sc(-c2cccc(Cl)c2)nc1C | 70% | 49 | 20* | 87%
Cc1ccc(C(NC(=O)/C=C\c2ccc3c(c2)OCO3)C(=O)Nc2ccc3c(c2)OCO3)cc1 (stereo unspecified) | -25% | -6 | 9 | -5%
N/C(COc1ccc(Cl)cc1)=N\NS(=O)(=O)c1ccccc1 | -1% | -6 | -2 | 36%
COC(=O)Nc1ccc(S(=O)(=O)NCCCCCC(=O)O)cc1 | 7% | 1 | -2 | 2.9µM*
SMILES | Pf growth 48h | Shiga inhibitor | CHX counter | Pf growth 96h
COC(=O)c1cn(C(=O)c2ccc(OC)cc2)c2ccccc12 | -3% | x | 0 | u
CN(CC1CCCO1)S(=O)(=O)c1ccc(C(=O)Nc2nnc(-c3ccccc3)o2)cc1 (stereo unspecified) | u | 10 | 4 | u
Nc1nc(CSc2ncccn2)nc(Nc2ccccc2)n1 | 196% | 139* | 62* | x
COc1c2occc2c(OC)c2c(=O)cc(C(F)(F)C(F)(F)F)oc12 | -14% | 35 | -6 | -24%
CC1=C(C(=O)Nc2ccccc2)C(c2cccs2)n2nnnc2N1 (stereo unspecified) | u | -5 | -2 | 27%
CNC(=O)c1[nH]nc2c1CCc1cc(OC)ccc1-2 | u | 87* | 57* | 5%
O=C(CCCCCn1c(SCc2ccncc2)nc2ccccc2c1=O)NCc1ccco1 | 8.3µM* | -8 | -3 | 21%
CCCCNC(=O)Nc1ccc(C2SCCS2)cc1 | 24% | 86* | 47* | u
COc1ccc(O[C@H]2C=C[C@@H](c3ccccc3)O[C@@H]2COC(=O)CC/C(C)=N/OC[C@@H](O)COCc2ccco2)cc1 | u | 18 | 7 | u
O=C(C[n+]1ccc(-c2ccccc2)cc1)Nc1ccc([N+](=O)[O-])cc1 | u | -6 | 1 | 50%
CC1CC(C)CN(C(=O)C(C)N(C)CC(=O)Nc2ccccc2Cl)C1 (stereo unspecified) | -28% | -20 | -2 | -39%
COc1ccccc1S(=O)(=O)CC(O)COc1ccc(C#N)cc1 (stereo unspecified) | 22% | 24 | 12 | 22%
Cc1ccc(F)c(CNC(=O)C2CCC(=O)N(Cc3ccccn3)C2)c1F (stereo unspecified) | 7% | 20 | 7 | u
CCOP(=O)(OCC)c1nc(-c2cccc([N+](=O)[O-])c2)oc1N1CCCCC1 | 23% | -21 | 11 | u
CCOc1ccccc1CNC(=O)c1ccc2c(c1)N(CC)CCS2 | u | 5 | 8 | -13%
N#C/C(=C/c1cccc([N+](=O)[O-])c1)C(=O)Nc1ccccc1O | 9% | 22 | 13* | 12%
O=C(CN1CCN(c2ccccc2)CC1)Nc1ccccc1Sc1ccccc1 | u | -8 | 1 | 9.3µM*
CCCCn1c(C)cc(C)c(S(=O)(=O)c2ccccc2C)c1=O | x | -7 | -6 | 15µM*
O=C(CC1NC(=S)NC1=O)c1ccc(Cl)cc1 (stereo unspecified) | 4% | 9 | 0 | 22%
CN1CCN(C2=Nc3cc(Cl)ccc3Nc3ccccc32)CC1 | 17µM* | -15 | -3 | u
COc1ccc2c(c1)c(C(O)CN1CCC(Cc3ccccc3)CC1)c(C)n2C (stereo unspecified) | 13µM* | -12 | 1 | 10µM*
CC(NC(=O)Cc1cccs1)C(c1cccs1)N1CCOCC1 (stereo unspecified) | 13µM* | 14 | -1 | x
COc1cccc(N2CCN(S(=O)(=O)c3ccc4c(c3)oc(=O)n4C)CC2)c1 | 6% | 15 | 17* | u
O=C(c1ccccc1)[C@@H]1[C@@H](C(=O)c2ccc(F)cc2)[C@@]2(C(=O)Nc3ccccc32)[C@H]2c3ccccc3C=CN12 | 15µM* | 10 | 7 | u
COc1ccc(NC(=O)COc2ccc(N(C)S(=O)(=O)c3ccc(C)cc3)cc2)cc1 | -24% | -8 | -3 | -27%
O=C1/C(=C/c2ccccc2)Oc2cc(OC(=O)N3CCOCC3)ccc21 | 5% | 11 | 19* | u
CN(C)/N=C/c1ccc(OS(=O)(=O)c2ccccc2)cc1 | 114% | 64* | 47* | 5%
CN1CCN(CCCOc2ccc(-c3ccccc3)cc2)CC1 | u | 75* | 27* | -7%
COc1ccc(CN(C(=O)c2cc3ccccc3oc2=O)C2CCCC2)cc1 | -17% | 12 | -1 | 4%
